# Assay results taken from PubChem BioAssay (NCATS).
# Where “and” joins values, the source holds several entries; their conditions need not be identical. Equal values may be shown once. Inconclusive results are not listed. Calls of active or inactive are those of the source. Unless noted, calls follow the shape of the full dose curve.
# Tested on: not listed separately
# Assay: qHTS assay for small molecule disruptors of the mitochondrial membrane potential - 1 hr assay (AID 651754); also: nearly all actives have a fitted effect of over 35% in size; also: potency is read from the fitted curve at half-maximal effect; as to ratio change, negative = depolarisation: % is scaled to controls: 0 for no effect and ±100 for the full control effect
# Conditions: series mostly up to 92.2 µM; ratio change, negative = depolarisation: at the top concentration
# In short: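 HepG2 cells, attached overnight at 37C, were exposed to compound or DMSO vehicle for 1 hr at 37C, 5% CO2, then stained with Mito-MPS dye for 30 min. Red aggregate versus green monomer fluorescence reports membrane potential.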
Structure (SMILES),Potency,"ratio change, negative = depolarisation"
Oc1ccc2cc(SSc3ccc4cc(O)ccc4c3)ccc2c1,66.8 µM (active),
Nc1ccc2cc3ccccc3cc2c1,3.76 µM (active),
CO[C@H]1/C=C/O[C@@]2(C)Oc3c(C)c(O)c4c(O)c(c5c(c4c3C2=O)NC2(CCN(CC(C)C)CC2)N=5)=NC(=O)/C(C)=C\C=C\[C@H](C)[C@H](O)[C@@H](C)[C@@H](O)[C@@H](C)[C@H](OC(C)=O)[C@@H]1C,,2.87% (inactive)
Cc1cc(O)c(C(C)(C)C)cc1Sc1cc(C(C)(C)C)c(O)cc1C,10.6 µM (active),
C=C(C)c1ccccc1,,0.999% (inactive)
ClC1=C(Cl)C(Cl)(Cl)C(Cl)=C1Cl,,-2.51% (inactive)
C=CC(=O)OCCOCCOC(=O)C=C,,-7.26% (inactive)
C/C=C1\C(=O)C[C@H]2[C@@H]3CCC4=CC(=O)CC[C@]4(C)[C@H]3CC[C@]12C,,-1.28% (inactive)
O=C1OC(O)C(C(Cl)Cl)=C1Cl (stereo unspecified),,-14.8% (inactive)
CC(=O)Nc1ccc(C(=O)CCl)cc1,,-8.23% (inactive)
O=C=Nc1ccc(Cc2ccc(N=C=O)cc2)cc1,,-14% (inactive)
c1ccc2c(c1)ccc1cc3c(ccc4ccccc43)cc12,,-9.25% (inactive)
CC/C(=C(\c1ccccc1)c1ccc(OCCN(C)C)cc1)c1ccc(O)cc1,,-17.5% (inactive)
c1ccc2c(c1)-c1cccc3c1c-2cc1ccccc13,,-12% (inactive)
O=[N+]([O-])c1cc([N+](=O)[O-])c2ccc(S(=O)(=O)O)cc2c1O,,3.15% (inactive)
O=Cc1ccc(Cl)c(Cl)c1,,-3.35% (inactive)

# Tested on: not listed separately
# Assay: qHTS assay for small molecule disruptors of the mitochondrial membrane potential - 5 hr assay (AID 651755); also: nearly all actives have a fitted effect of over 40% in size; also: potency is read from the fitted curve at half-maximal effect; as to ratio change, negative = disruption: % is scaled to controls: 0 for no effect and ±100 for the full control effect
# Conditions: JC-1-type ratio dye; series mostly up to 92.2 µM; ratio change, negative = disruption: at the top concentration
# In short: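 HepG2 cells, attached overnight at 37C, were exposed to compound or DMSO for 5 hr at 37C, 5% CO2. Mito-MPS dye was then added for 30 min, and fluorescence read at 490/535 nm (monomers) and 540/590 nm (aggregates).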
Structure (SMILES),Potency,"ratio change, negative = disruption"
Oc1ccc2cc(SSc3ccc4cc(O)ccc4c3)ccc2c1,42.2 µM (active),
Nc1ccc2cc3ccccc3cc2c1,3.76 µM (active),
CO[C@H]1/C=C/O[C@@]2(C)Oc3c(C)c(O)c4c(O)c(c5c(c4c3C2=O)NC2(CCN(CC(C)C)CC2)N=5)=NC(=O)/C(C)=C\C=C\[C@H](C)[C@H](O)[C@@H](C)[C@@H](O)[C@@H](C)[C@H](OC(C)=O)[C@@H]1C,,6.45% (inactive)
Cc1cc(O)c(C(C)(C)C)cc1Sc1cc(C(C)(C)C)c(O)cc1C,16.8 µM (active),
C=C(C)c1ccccc1,,2.86% (inactive)
c1cc(OCC2CO2)cc(OCC2CO2)c1 (stereo unspecified),,4.25% (inactive)
ClC1=C(Cl)C(Cl)(Cl)C(Cl)=C1Cl,,1.49% (inactive)
C=CC(=O)OCCOCCOC(=O)C=C,,-4.86% (inactive)
C/C=C1\C(=O)C[C@H]2[C@@H]3CCC4=CC(=O)CC[C@]4(C)[C@H]3CC[C@]12C,,-11.5% (inactive)
O=C1OC(O)C(C(Cl)Cl)=C1Cl (stereo unspecified),,-19.2% (inactive)
CC(=O)Nc1ccc(C(=O)CCl)cc1,,-8.95% (inactive)
CCC(C)Nc1ccc(NC(C)CC)cc1 (stereo unspecified),59.6 µM (active),
O=C=Nc1ccc(Cc2ccc(N=C=O)cc2)cc1,,-18.6% (inactive)
CC/C(=C(\c1ccccc1)c1ccc(OCCN(C)C)cc1)c1ccc(O)cc1,,-24.4% (inactive)
c1ccc2c(c1)-c1cccc3c1c-2cc1ccccc13,,-7.08% (inactive)
O=[N+]([O-])c1cc([N+](=O)[O-])c2ccc(S(=O)(=O)O)cc2c1O,,-5.45% (inactive)
O=Cc1ccc(Cl)c(Cl)c1,,6.73% (inactive)

# Biological target: Tumor necrosis factor (Homo sapiens) (UniProt P01375)
# Assay: qHTS assay to identify small molecules that stimulate Tumor Necrosis Factor-alpha (TNF-alpha) secretion (AID 651757; active = well fitted curve in the direction sought with a large enough effect in the signal ratio; the % refers to the signal ratio; also: 0% is about no effect)
# Conditions: Human cells, HTRF 665/615 ratio; series mostly up to 92.2 µM; activation (TNF-alpha secretion): at the top concentration
# In short: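 THP-1 cells were exposed to compounds for 17 hrs at 37 C, after which secreted TNF-alpha was measured by homogeneous HTRF (TR-FRET) using cryptate- and XL665-labeled anti-TNF-alpha antibodies, read after 3 hr at room temperature.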
# Chain of Tumor necrosis factor (Homo sapiens) (P01375 whole entry, looked up): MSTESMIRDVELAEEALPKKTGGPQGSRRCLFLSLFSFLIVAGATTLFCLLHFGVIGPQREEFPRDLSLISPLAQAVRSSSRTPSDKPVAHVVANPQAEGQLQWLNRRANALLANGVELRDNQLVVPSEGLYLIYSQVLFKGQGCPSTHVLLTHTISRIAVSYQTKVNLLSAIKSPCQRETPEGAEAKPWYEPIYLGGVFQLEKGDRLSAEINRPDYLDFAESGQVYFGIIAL
row,Structure (SMILES),activation (TNF-alpha secretion)
1,Oc1ccc2cc(SSc3ccc4cc(O)ccc4c3)ccc2c1,2.58% (inactive)
2,Cc1cc(O)c(C(C)(C)C)cc1Sc1cc(C(C)(C)C)c(O)cc1C,0% (inactive)
3,C=C(C)c1ccccc1,-0.356% (inactive)
4,c1cc(OCC2CO2)cc(OCC2CO2)c1 (stereo unspecified),1.76% (inactive)
5,ClC1=C(Cl)C(Cl)(Cl)C(Cl)=C1Cl,0.239% (inactive)
6,C=CC(=O)OCCOCCOC(=O)C=C,0.511% (inactive)
7,C/C=C1\C(=O)C[C@H]2[C@@H]3CCC4=CC(=O)CC[C@]4(C)[C@H]3CC[C@]12C,0.68% (inactive)
8,O=C=Nc1ccc(Cc2ccc(N=C=O)cc2)cc1,-0.324% (inactive)
9,CC/C(=C(\c1ccccc1)c1ccc(OCCN(C)C)cc1)c1ccc(O)cc1,0.0829% (inactive)
10,O=Cc1ccc(Cl)c(Cl)c1,-0.533% (inactive)

# Tested on: not listed separately
# Assay: qHTS assay to identify small molecules that stimulate interleukin-8 (IL-8) secretion (AID 651758; active = well fitted activation curve with a large enough effect in the signal ratio; the % refers to the signal ratio; also: 0% is about no effect)
# Conditions: HTRF ratio (665/615); series mostly up to 92.2 µM; activation: at the top concentration
# In short: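 THP-1, 2000 cells/well; cpd 16 h, 37 C; add cryptate + XL665 anti-IL-8 Abs; RT 1-3 h; TR-FRET read.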
row,Structure (SMILES),activation
1,C=C(C)c1ccccc1,11% (inactive)
2,O=C1OC2(c3cc(Br)c(O)c(Br)c3Oc3c2cc(Br)c(O)c3Br)c2c(Cl)c(Cl)c(Cl)c(Cl)c21,10.6% (inactive)
3,O=C=Nc1ccc(Cc2ccc(N=C=O)cc2)cc1,6.7% (inactive)

# Tested on: not listed separately
# Assay: qHTS assay for environmental chemicals that activate the Aryl hydrocarbon Receptor (AhR) signaling pathway (AID 651777; active = well fitted activation curve with a large enough effect; also: nearly all actives have a fitted effect of over 15% in size; also: potency is read from the fitted curve at half-maximal effect; as to activation: % of control where 0% means no effect)
# Conditions: 1A2-DRE human hepatoma cells, luciferase, 24 h; activation: active compounds read high
# In short: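 Measured luciferase activity, read 30 min after One-Glo addition at room temperature, from human hepatoma cells bearing a dioxin response element–CYP1A2 promoter reporter and exposed to compound for 24 hr at 37 C.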
Structure (SMILES),activation,Potency
CN(C)c1ccc(C2(c3ccc(N(C)C)cc3)OC(=O)c3cc(N(C)C)ccc32)cc1,-0.148% (inactive),
CO[C@H]1/C=C/O[C@@]2(C)Oc3c(C)c(O)c4c(O)c(c5c(c4c3C2=O)NC2(CCN(CC(C)C)CC2)N=5)=NC(=O)/C(C)=C\C=C\[C@H](C)[C@H](O)[C@@H](C)[C@@H](O)[C@@H](C)[C@H](OC(C)=O)[C@@H]1C,-1.73% (inactive),
Cc1cc(O)c(C(C)(C)C)cc1Sc1cc(C(C)(C)C)c(O)cc1C,-3.69% (inactive) and -11.4% (inactive),
Cc1ccc(S(=O)(=O)Oc2ccc(N=Nc3ccc(-c4ccc(N=Nc5c(O)ccc6cc(S(=O)(=O)O)cc(S(=O)(=O)O)c56)c(C)c4)cc3C)cc2)cc1,-2.33% (inactive),
O=C1OC2(c3cc(Br)c(O)c(Br)c3Oc3c2cc(Br)c(O)c3Br)c2c(Cl)c(Cl)c(Cl)c(Cl)c21,-2.87% (inactive),
c1cc(OCC2CO2)cc(OCC2CO2)c1 (stereo unspecified),4% (inactive) and -2.73% (inactive),
ClC1=C(Cl)C(Cl)(Cl)C(Cl)=C1Cl,0.158% (inactive) and 0.426% (inactive),
C=CC(=O)OCCOCCOC(=O)C=C,2.82% (inactive),
C/C=C1\C(=O)C[C@H]2[C@@H]3CCC4=CC(=O)CC[C@]4(C)[C@H]3CC[C@]12C,-0.115% (inactive),
O=C1OC(O)C(C(Cl)Cl)=C1Cl (stereo unspecified),-0.209% (inactive),
CNc1ccc(O)cc1,7.98% (inactive),
CC(=O)Nc1ccc(C(=O)CCl)cc1,3.94% (inactive),
CCC(C)Nc1ccc(NC(C)CC)cc1 (stereo unspecified),-3.51% (inactive),
CC/C(=C(\c1ccccc1)c1ccc(OCCN(C)C)cc1)c1ccc(O)cc1,-5.29% (inactive),
c1ccc2c(c1)-c1cccc3c1c-2cc1ccccc13,,7.08 µM (active)
